The text below walks through data of the supplement of paper PMC6555819.

The test system of this assay is VDR:RXRa (NR concentration 270 nM, RXRa partner concentration 90 nM). The assay is described as follows: PBM binding z-score (relative to random genomic background probes); higher = stronger binding; sequences stand for … in GC…GCGATTGACAGCGTAGAATGAAGG
As to the method:
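Protein-binding microarray (Agilent 4x180K custom design, double-stranded 60-nt probes: 5' GC cap, 34-nt variable region, 24-nt constant primer region; full probe sequence given). Purified or IVT nuclear receptor:RXRα heterodimers (3:1 NR:RXRα, mostly 270:90 nM) or homodimers were incubated for 1 h in PBS with 2% milk and no ligand, then detected with Alexa488 antibodies. Fluorescence from o1-orientation probes (~5 replicates averaged) was converted to z-scores against 500 random hg19 background probes. Variable regions are seed direct-repeat (DR0–DR5) sites, all their single-nucleotide variants and half-site ablations.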
As to CCTACTGGGCCAAGCTCATTGATCAGTCAAAGCA, the PBM binding z-score is -0.667.
GCTCGGAGGACAAGGTCAGGGCTTTGTCCGTAGA showed a PBM binding z-score of 1.64.
The value for TGAATGAGGTTTAAGATCAGGGAACGTGGCGTCG was -0.255; that for ATATGTAGGTTACGGTCATTCAGAAAGTAGGGAA was 1.54.
As for CTCGAAAGGTCGGTTGAGGTCAGTATACGGATAA, the PBM binding z-score amounted to 6.09.
CGAACTACGTCACCAGGACAGTGAAGAGGTTGGA displayed a PBM binding z-score of -0.211.
The same measure for ACTCGGAGGACAAAGGTCACAGCTACGCCAGTGA: 4.95.
In turn, CCTTACGGGTCAAGGTTATATCACGGGTGGTACG had a PBM binding z-score of 3.49.
The same measure for TTACCAAGGTGACCTGAGGTCGTTGATCCAACTC: 4.87; for CGTCCAAGGTCAATGCTAGCTCAGTGAAAGCATT: 3.63; for TCATATAGGTCAAAGGTGAAAGTCGGTGTGGTAA: 4.65.
The value for TCATATAGGTTAAAGGTGAAAGTCGGTGTGGTAA was 3.02.
The value for CTATGTAGGTTAAGCGGGTCATTCAGTTTGAAAG was 5.74; that for CCTACAGGGCCAAAGGTCATTGATTCCAATGCTC was 5.03.
As to AATACAGGGTCACTGGGCCAGAGTAGGTACGAAT, the PBM binding z-score was determined as 4.65.
The same measure for ACTTGGAGGACAAAGGTCAGAGCTACGCCAGTGA: 3.58; for ATATGTAGGTTAGGGTCATTCAAAAAGTAGGGAA: 4.58; for GCTGCTAGGTCATGTTGGTCAGCTAACGGGTACG: 2.15.
The value for ATATGTGGGTTAGGGTCATTCAGAAAGTAGGGAA was 4.97; that for TAGAGTAGGTTACGGGGGCATTCAGGGATGAAGA was 4.09.
The same measure for CCCACTGGGCCATTCAGAGGTCATTGATCATATG: 4.02; for CAAACTAGGTCACCGTAAGGTCAAAGTCCGCATG: 6.28.
As for CTATATAGGTTAAGGGGGTCATTCAGTTTGAAAG, the PBM binding z-score worked out at 7.71.
As for CCTAGTTGGTCAGGAGGTCACAAACCGGATATGA, the PBM binding z-score was found to be 3.4.
CGAACTAGGTCAAAGGACGGTGAAAGGCGACGTA registered a PBM binding z-score of 1.12.
The value for ACTAACAGGCCAAGGGTCACTCAAGATTAGTCCG was 3.07; that for CCTAGTTGGTCAAGGTCACACATGCTATAGGTAC was 4.33.
The same measure for CACACTAGGTCAAAGGTCAAAGTCGAGCCAACCA: 6.85; for CAATCTAGGTCACGAAAGGTCAAAGTCGAATGAC: 6.99; for CCTTACGGGTAACTCCAGGTTATAGCATCGGAGT: 0.375.
GCTTACGGGTCAAAGGTTATGGCATGAATAGAAT gave a PBM binding z-score of 5.58.
Regarding ACTTACGGGTCAACGACGTTATAGCACGCGTATA, the PBM binding z-score is 4.
TCTGCTGGGTCAACGATGGTCAGCTAATCTGCTA registered a PBM binding z-score of 1.62.
Sequence CCGAGTAGGTTGCGAGGGGGCATTCAGTGCGAAT showed a PBM binding z-score of 4.26.
The value for ATATCTAGGTAAAAGTTCAGTGAATCCCGAGGAT was 1.59; that for TAGCCTAGGCCATGGGCCAGTATACCACGCGAAC was -0.852; that for CCGAGTAGGTAACGAGGGGGCATTCAGTGCGAAT was 4.19.
The same measure for TCTCGGAGGACACGAAAGGTCTGAGCTCGACATC: 0.182; for CGTCCAAGGTCAATGCTAGGCCAGTGAAAGCATT: 3.78; for CGAACTAGATCACCAGGACAGTGAAGAGGTTGGA: -0.366.
